# An excerpt weighted towards active compounds, which were near 21% of everything screened.
# IL1B secr inh: qHTS for Inhibitors of Inflammasome Signaling: IL-1-beta AlphaLISA Primary Screen; THP-1 LPS/ATP IL-1B secretion, AlphaLISA, 16 h; active compounds read low; hit rate 4.7% among 360,000; activity change, % at 57.5 µM; in the data active means activity change below about -50%; inconclusive means mostly about -30% to -49%; further: on the % scale 0 is the no-effect control and ±100 the full control effect
#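 Secreted IL-1B measured by AlphaLISA bead assay after 16 h compound exposure of THP-1 cells; compounds (final up to 57.5 uM) added 1 h before LPS (250 ng/mL) and ATP (1.25 mM) stimulation; lower signal means less secretion.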
# ClpP mod: qHTS Assay for Activators of ClpP; ATP-dependent Clp protease proteolytic subunit (Bacillus subtilis (strain 168)), P80244; purified B. subtilis ClpP, FRET peptide cleavage, 20 min; Potency, µM (doses to about 57.5 µM), inactives show at the top dose activity change, negative = active; hit rate 1.9% among 340,000; AID 651965, 2013; active means well fitted falling curve with a large enough effect; inconclusive means small, poorly fitted or top-dose-only effect; inactive means no such curve, though single readings can be large or run the other way; further: potency means the concentration at half of the fitted maximal effect; the source files actives as falling curves though it sought activators and does not explain the sign; nearly all actives have a fitted effect of over 65% in size
# Target sequence (P80244 whole entry, looked up): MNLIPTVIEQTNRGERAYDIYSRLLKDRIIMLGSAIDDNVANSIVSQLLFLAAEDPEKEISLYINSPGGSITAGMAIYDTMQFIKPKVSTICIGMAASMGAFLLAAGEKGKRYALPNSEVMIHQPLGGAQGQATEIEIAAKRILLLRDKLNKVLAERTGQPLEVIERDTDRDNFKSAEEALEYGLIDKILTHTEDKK
#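 Buffer: 100 mM Tris/HCl pH8, 100 mM KCl, 0.05% low protease BSA, 2.5% glycerol, 0.01% Tween-20. ClpP 10 microg/mL final; 20 min RT; delta FRET normalized to ADEP and DMSO controls.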
# TDP1 cell noCPT: qHTS for Inhibitors of human tyrosyl-DNA phosphodiesterase 1 (TDP1): qHTS in cells in absence of CPT | DT40 Tdp1-/- hTDP1 cells, no CPT, ATP luminescence, 48 h | Potency, µM (highest dose often 46.2 µM), inactives show at the highest dose activity change, negative = growth inhibition, usual class: inhibitors | hit rate 15% among 420,000; further: potency means the concentration at half of the fitted maximal effect; on the % scale 0 is the no-effect control and ±100 the full control effect; nearly all actives have a fitted effect of over 55% in size
#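 Cells were dispensed at 400 per well, compounds added by pin tool, plates incubated ≥48 hr at 37 °C, then CellTiter-Glo added for 30 min at room temperature before luminescence reading. Line: DT40 Tdp1-/- complemented with hTDP1; camptothecin omitted.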
# D3 antag: qHTS of D3 Dopamine Receptor Antagonist: qHTS. hit rate 2.5% among 360,000. max response, negative = inhibition, %. AID 652054, 2013. D3R cells, DiscoveRx beta-arrestin luminescence, antagonist mode; active compounds read low; in the data active means max response below about -50%; inconclusive means no clear call, values can overlap the other calls; further: on the % scale 0 is the no-effect control and ±100 the full control effect
# Target sequence (P35462 whole entry, looked up): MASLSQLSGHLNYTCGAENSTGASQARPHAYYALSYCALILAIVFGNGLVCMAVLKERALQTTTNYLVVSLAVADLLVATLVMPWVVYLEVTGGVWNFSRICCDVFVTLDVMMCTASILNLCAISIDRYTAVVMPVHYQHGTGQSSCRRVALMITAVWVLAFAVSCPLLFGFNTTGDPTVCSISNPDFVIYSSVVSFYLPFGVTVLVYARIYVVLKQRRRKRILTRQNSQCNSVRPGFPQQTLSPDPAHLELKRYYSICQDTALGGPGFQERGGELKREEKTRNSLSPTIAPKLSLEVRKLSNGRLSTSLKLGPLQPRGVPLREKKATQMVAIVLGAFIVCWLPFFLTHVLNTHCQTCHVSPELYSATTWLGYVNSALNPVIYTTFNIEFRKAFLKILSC
#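 Cells plated overnight at 1500 cells/well, then exposed to library compounds with dopamine controls for 90 minutes at 37 degrees C. DiscoveRx reagent added for 30–60 minutes at room temperature; luminescence read, quantitative HTS format.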
# DRD3 agonist: qHTS of D3 Dopamine Receptor Agonist: qHTS; D(3) dopamine receptor (Homo sapiens), P35462; D3R DiscoveRx beta-arrestin cells, luminescence, 90 min; max activation, %; hit rate 0.58% among 410,000; AID 652048, 2013; in the data active means max activation above about 30%; further: 0% is about no effect
#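 Cells at 1500/well, incubated overnight, then treated with pinned compounds (dopamine as control) for 90 min at 37 degrees C. DiscoveRx reagent added for 30 - 60 minutes at room temperature; luminescence read.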
# TDP1 cell CPT: qHTS for Inhibitors of human tyrosyl-DNA phosphodiesterase 1 (TDP1): qHTS in cells in presence of CPT. AID 686979, 2013. hit rate 12% among 420,000. chicken DT40 Tdp1-/-;hTDP1 cells + 20 nM CPT, ATP luminescence, 48 h. Potency, µM (titrated, usually from 46.2 µM), for inactives: at the highest dose activity change, negative = growth inhibition, usual class: inhibitors; further: potency means the concentration at half of the fitted maximal effect; on the % scale 0 is the no-effect control and ±100 the full control effect; nearly all actives have a fitted effect of over 55% in size
#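 Chicken DT40 Tdp1-/- cells complemented with human TDP1, 400 cells/well, exposed to compounds plus 20 nM camptothecin for at least 48 h at 37 C; viability read as ATP content by CellTiter-Glo luminescence.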
# * hit, by the source's call; ? = inconclusive; / = no result shown; ! = not active in a repeat; [ ] = remark or other dose. Unless noted, the call rests on the fitted dose curve; in most records, active means well fitted inhibition curve with a large enough effect; inconclusive means small, poorly fitted or top-dose-only effect; inactive means flat fitted curve, though single readings scatter.
SMILES,IL1B secr inh,ClpP mod,TDP1 cell noCPT,D3 antag,DRD3 agonist,TDP1 cell CPT
Cc1cccc(C(=O)N2CCC(=O)N(C(COCc3cccc(Cl)c3)Cc3ccccc3)CC2)c1 (centres undefined),-29,1%,16µM*,-1,0,?
Cc1cc(C(=O)COC(=O)COc2ccccc2C#N)c(C)n1CC1CCCO1 (centres undefined),1,2%,19%,17,2,-8%
O=C(CN1C(=O)NC2(CCCC2)C1=O)NNC(=O)c1ccc(Cl)cc1,3,1%,-5%,4,0,-4%
Cc1ccc(OCCOC(=O)CN2C(=O)NC3(CCCC3)C2=O)cc1,-10,-3%,-25%,-17,3,?
c1ccc(CSc2nnc(-c3cccs3)n2Cc2ccco2)cc1,-67*,-7%,?,-16,2,?
Cc1cccc(-n2ncc3c2CCCC3NC(=O)CCc2ccncc2)c1C (centres undefined),0,-1%,6.5µM*,14,1,12µM*
Cc1ccccc1OCC(=O)Nc1ccc(S(=O)(=O)N(Cc2ccccc2)c2ccccc2)cc1,/,-5%,5.8µM*,/,-10,?
Cc1ccc(-c2cc(-c3ccccc3C)[nH]n2)c(O)c1,-11,-4%,?,?,-9,?
Cc1ccc(-n2nnc(-c3nsc(NC(=O)c4ccc(C)c(C)c4)n3)c2C)cc1,/,-17%,13µM*,/,-8,13µM*
COc1cc(S(=O)(=O)N2CCOCC2)ccc1NC(=O)c1cc2c(s1)CCC2,?,-2%,26µM*,0,-3,16µM*
COc1ccc(NC(=O)C2CCCC2)cn1,4,1%,-2%,7,-1,13%
Cn1cc(CNC(=O)c2cc(COc3ccc4c(c3)CCCC4)on2)cn1,-8,-2%,15µM*,32,8,?
CCCCCCc1cc2cc(C(=O)NC)c(=N)oc2cc1O,-2,2%,21µM*,-23,12,?
CC/C(=C(\c1ccccc1)c1ccc(OCCN(C)C)cc1)c1ccccc1,-72*!,-1%,18µM*,-73*!,-56,21µM*
Cc1cc(Br)cc(Cl)c1OC(=O)c1ccncc1,18,/,16%,9,5,16%
O=C(Nc1nnc(S(=O)(=O)N2CCCc3ccccc32)s1)c1ccc(Cl)cc1,/,-6%,18µM*,/,2,?
COc1ccc(NC(=O)C2CCC(CNS(=O)(=O)c3csc(C(N)=O)c3)CC2)cc1 (centres undefined),/,-1%,-15%,/,-5,?
Cc1cc(C)c(NC(=O)CSc2nc3ccccc3c(=O)n2CCCN2CCOCC2)c(C)c1,?,-6%,?,-14,-2,?
CCCCn1c(N)nc2ccccc21,10,-1%,?,3,12,?
CCCCn1c(N)c(N(CCOC)C(=O)c2cc(-c3ccc(F)cc3)nc3ccccc23)c(=O)[nH]c1=O,-20,/,-14%,-4,-5,?
CNCCCCCCCCSc1nc(C(C)C)ccc1C(=O)c1cccs1,/,/,4.2µM*,/,/,4.2µM*
C(/C=C/c1ccccn1)=C\c1ccccc1,11,-6%,?,-12,2,-16%
CCN(C(=O)Cn1cc(C(F)(F)F)ccc1=O)C1CCS(=O)(=O)C1 (centres undefined),-5,-4%,-5%,-10,-2,-1%
COC(=O)c1ccc(CN2CCCC(C(=O)Nc3cccc(-n4cccn4)c3)C2)cc1 (centres undefined),17,0%,?,-14,-18,?
Cc1ccc(NC(=O)C2CCCN(S(=O)(=O)c3cccc4cccnc34)C2)cc1 (centres undefined),25,0%,21µM*,17,4,?
SMILES,IL1B secr inh,ClpP mod,TDP1 cell noCPT,D3 antag,DRD3 agonist,TDP1 cell CPT
Cc1cc2[nH]c(=O)c(=O)[nH]c2cc1S(=O)(=O)Nc1cccc(C(F)(F)F)c1,/,?,-1%,/,5,1%
N=C(N)N=Nc1c(O)[nH]c2ccc(Br)cc12,-24,/,-23%,-3,-6,6%
Cc1nn(C)c(Cl)c1CN1CCCC(C(=O)Nc2cccc(-n3cccn3)c2)C1 (centres undefined),-9,-1%,?,-11,-9,12µM*
Cc1cccc(N(Cc2ccccc2)C(=O)c2ccc(F)c(S(=O)(=O)N3CCOCC3)c2)c1,-7,-1%,?,9,4,?
CN(C(=O)CSc1nc2ccccc2n1Cc1cccc(C(F)(F)F)c1)c1ccccc1,/,-1%,16µM*,/,-20,18µM*
CCN(CC)CC(=O)Nc1ccc(C)cc1C(=O)c1ccccc1,5,/,?,11,15,-20%
Cc1cc(Br)ccc1OCC(=O)N(Cc1nc(-c2ccccc2)no1)C(C)C,6,-1%,-20%,8,7,-9%
CN(CC(=O)Nc1ccc(Cl)cc1)C(=O)CCc1c[nH]c2ccccc12,-13,-1%,-21%,-11,-24,3%
CC(C)c1cc(C(=O)NC2CCCc3c2cnn3-c2ccccc2F)no1 (centres undefined),-4,-1%,?,-14,-17,?
Cc1ccc(CN2CCCN(Cc3c(C)cc(C)cc3C)S2(=O)=O)cc1,3,0%,?,-9,1,4%
CCOCC(=O)Nc1c(C(=O)Nc2ccc(OC)cc2OC)oc2ccccc12,?,2%,-22%,39,73*,?
Cn1ncc(SCc2ccccc2)c(Cl)c1=O,/,/,10µM*,14,13,9.2µM*
Cc1cc(C)c(C(=O)N2CCCC(N3CCN(c4cccc(C(F)(F)F)c4)CC3)C2)o1 (centres undefined),-6,-1%,8.2µM*,-54*,-5,21µM*
CCCn1c(CCC(=O)Nc2ccc(OCC)cc2)nc2cccnc21,/,-3%,?,/,8,?
O=C(Cn1cnc2c(nnn2Cc2ccccc2F)c1=O)N1CCN(c2ccccc2)CC1,-14,-3%,?,-11,-1,?
CCOC(=O)CCc1c(C)c2ccc(OCC)c(C)c2oc1=O,-3,32µM*,-13%,-17,11,-8%
O=C(COC(=O)CNC(=O)C1CCCCC1)Nc1ccccc1OC(F)F,12,-1%,1%,-1,6,?
Cc1ccc(C(=O)Nc2ccc3nccnc3c2)cc1,-28,?,16µM*,1,3,?
